According to PubChem BioAssay AID1233 (SRMLSC, 2008):
Entries with a potency or affinity are not part of this list. Activity calls are given as the source filed them.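 The calls were made as follows: active = a dose-response curve fit returns a half-maximal inhibitory concentration, extrapolated values included; inactive = the fit returns no such concentration.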

target: HMG-CoA reductase [Enterococcus faecalis] (UniProt Q9FD70); assay: inhibitors of E. faecalis class II HMGR, confirmation, biochemical, Enterococcus faecalis (AID 1233); conditions: purified E. faecalis HMGR, NADPH absorbance 340 nm kinetics; series mostly up to 100 µM

outcome, inactive:
CCc1cccc2c(C#N)cn(CCOc3ccccc3OC)c12
COc1cccc(NC(=O)c2cc(-c3ccncc3)nc3c(C)cc(C)cc23)c1
COc1ccc(CC(=O)OCc2cc(=O)n3cc(Br)ccc3n2)cc1OC
CN(C(=O)CCN1C(=O)C(C)(C)Nc2ccccc21)c1ccccc1
COC(=O)Cc1cc(=O)n2[nH]cnc2n1
O=C(CCc1nnc(CCCc2ccccc2)o1)NCCc1ccccc1
O=C(O)c1cc(N/N=C/C(Cl)=C/c2ccccc2)ccc1Cl
Clc1cccc(CN2CCC(Cc3ccccc3)CC2)c1
COc1ccc(NC(=S)NCc2cccn2C)cc1
Cc1cccc(Nc2nnc(SCC(=O)Nc3ncc(C(F)(F)F)cc3Cl)s2)c1C
Cc1ccc(C(=O)NCc2ccccc2)c(F)c1F
COc1ccc(C)cc1NC(=O)C(Sc1nnnn1C)c1ccccc1 (centres undefined)
CCOC(=O)Cc1csc(SCC(=O)c2c(N)n(CC(C)C)c(=O)n(C)c2=O)n1
O=C(COC(=O)/C=C/c1ccco1)Nc1ccc(F)cc1Cl
O=C(Nc1ccc(N2CCOCC2)c(Cl)c1)c1ccc([N+](=O)[O-])o1
C=CCn1c(Oc2ccccc2)nc2c1c(=O)n(C)c(=O)n2C
CS(=O)(=O)N(CC(N)=O)c1cccc(Br)c1
O=C(COC(=O)c1cc([N+](=O)[O-])ccc1NCCO)c1ccc(Cl)cc1
O=C(OCC(=O)N1CCN(C(=O)c2ccco2)CC1)c1cc(-c2ccco2)nc2ccccc12
